# Assays:
# Type in all cases: functional
# [1] = biological target: Solute carrier family 2, facilitated glucose transporter member 1 (Homo sapiens) (UniProt P11166); test: ST_JUDE_LEISH: Cytotoxicity at 2uM final concentration against transgenic Leishmania Mexicana promastigotes LmGLUT1 that are glucose transport deficient and complemented with the human glucose transporter GLUT1. Activity is measured by DNA content using SYBR green in vitro
# [2] = biological target: Hexose transporter 1 (Plasmodium falciparum) (UniProt O97467); test: ST_JUDE_LEISH: Cytotoxicity at 2uM final concentration against transgenic Leishmania Mexicana promastigotes LmPfHT that are glucose transport deficient and complemented with the Plasmodium falciparum hexose transporter. Activity is measured by DNA content using SYBR green in vitro
# [3] = biological target: Glucose transporter (Leishmania mexicana) (UniProt O61059); test: ST_JUDE_LEISH: Cytotoxicity at 2uM final concentration against transgenic Leishmania Mexicana promastigotes LmGT2 that are glucose transport deficient and complemented with the L. Mexicana glucose transporter 2. Activity is measured by DNA content using SYBR green in vitro
# Sequence of Solute carrier family 2, facilitated glucose transporter member 1 (Homo sapiens) (P11166 whole entry): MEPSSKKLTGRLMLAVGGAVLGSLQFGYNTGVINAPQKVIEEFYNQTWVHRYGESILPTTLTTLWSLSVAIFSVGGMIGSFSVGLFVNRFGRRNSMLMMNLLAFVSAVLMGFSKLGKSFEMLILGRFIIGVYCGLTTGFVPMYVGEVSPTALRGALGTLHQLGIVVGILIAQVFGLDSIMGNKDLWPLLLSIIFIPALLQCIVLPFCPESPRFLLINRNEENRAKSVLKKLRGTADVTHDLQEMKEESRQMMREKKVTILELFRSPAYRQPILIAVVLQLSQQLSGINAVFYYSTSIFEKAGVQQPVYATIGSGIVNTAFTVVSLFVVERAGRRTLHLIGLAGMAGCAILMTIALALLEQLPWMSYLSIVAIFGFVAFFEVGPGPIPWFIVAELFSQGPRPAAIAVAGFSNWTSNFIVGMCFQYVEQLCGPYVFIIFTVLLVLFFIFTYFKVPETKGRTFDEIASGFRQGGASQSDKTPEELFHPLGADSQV
smiles,measurement,setting,value
CCOc1ccc2nc3cc(N)ccc3c(N)c2c1,inhibition,[1],1.58%
same,inhibition,[2],3.26%
same,inhibition,[3],1.19%
CCN(CC)Cc1cc(NC(=O)c2ccccc2O)ccc1Oc1ccc(Cl)cc1,inhibition,[1],2.02%
same,inhibition,[2],0.32%
same,inhibition,[3],1.46%
CN(CCN1CCC(c2c[nH]c3ccccc23)CC1)c1ccc(-c2nc3cc(Cl)c(Cl)cc3[nH]2)cc1,inhibition,[1],2.04%
same,inhibition,[2],0.16%
same,inhibition,[3],0.74%
CCc1ccc(CN2CCC(CNC(=O)c3cc(-c4cccc(F)c4)cs3)C2)cc1 (stereo unspecified),inhibition,[1],-0.39%
same,inhibition,[2],1.94%
same,inhibition,[3],1.42%
O=S(=O)(Nc1cc2c(cc1O)CCNCC2)c1ccc(-c2ccc(Cl)cc2)cc1,inhibition,[1],3.27%
same,inhibition,[2],-0.71%
same,inhibition,[3],2.34%
N=C(N)CCN(Cc1ccc(Cl)cc1)c1ccc(Cl)cc1,inhibition,[1],0.7%
same,inhibition,[2],0.7%
same,inhibition,[3],0.65%
Cc1ccc(CNc2ccc3ncc(-c4cccc(C(=O)NCCN(C)C)c4)n3n2)c(C)c1,inhibition,[1],5.82%
same,inhibition,[2],5.31%
same,inhibition,[3],4.49%
CNC(=O)Cc1ccc(C(=O)Nc2cccc(-c3cccc(-c4nc5cc(C(F)(F)F)ccc5[nH]4)c3)c2)cc1,inhibition,[1],-0.26%
same,inhibition,[2],0.81%
same,inhibition,[3],-0.97%
CCN1CCC(N(Cc2ccc(-c3ccc(C(F)(F)F)cc3)cc2)C(=O)Cn2c(CCc3cccc(F)c3F)cc(=O)c3cn(C)nc32)CC1,inhibition,[1],-2.3%
same,inhibition,[2],1.08%
same,inhibition,[3],0.21%
Cc1ccc(NC(C)C(=O)Nc2ccccc2)cc1S(=O)(=O)N1CCCCCC1 (stereo unspecified),inhibition,[1],10.6%
same,inhibition,[2],9.81%
same,inhibition,[3],9.12%
Cc1cccc2nc(-c3ccc(-c4ccc(CN5CCN(CCO)CC5)cc4)cc3)[nH]c12,inhibition,[1],25.5%
same,inhibition,[2],31.3%
same,inhibition,[3],17.5%
Cc1cc(NC(=O)c2cccs2)ccc1OC1CCN(Cc2ccc(F)cc2)C1 (stereo unspecified),inhibition,[1],0.09%
same,inhibition,[2],0.19%
same,inhibition,[3],1.92%
NC1=NC(c2ccccc2)(c2ccccc2)C(=O)N1CCOc1ccccc1,inhibition,[1],1.06%
same,inhibition,[2],0.96%
same,inhibition,[3],2%
Fc1ccc(CN2CCN(c3ncnc4cc(-c5ccccc5)sc34)CC2)cc1,inhibition,[1],-1.67%
same,inhibition,[2],-1.81%
same,inhibition,[3],-1.83%
Nc1c2ccccc2nc2cc([N+](=O)[O-])ccc12,inhibition,[1],8.44%
same,inhibition,[2],9.98%
same,inhibition,[3],0.99%
Cc1cc(N[C@@H](CC(C)C)C(=O)NCCOc2ccccc2)nc(NCCOc2ccccc2)n1,inhibition,[1],3.79%
same,inhibition,[2],1.16%
same,inhibition,[3],17.1%
O=C(NCCCCN1CCN(c2nsc3ccccc23)CC1)c1ccccc1C(=O)NCCCCN1CCN(c2nsc3ccccc23)CC1,inhibition,[1],2.17%
same,inhibition,[2],-0.52%
same,inhibition,[3],-0.08%
CCOC(=O)N1CCN(CCCCCNc2cc(C)nc(NC(=N)Nc3ccc(Cl)cc3)n2)CC1,inhibition,[1],6.99%
same,inhibition,[2],8.05%
same,inhibition,[3],6.08%
Cc1nc(C)c(-c2ccc(Cl)cc2)c(O)c1I,inhibition,[1],4.26%
same,inhibition,[2],2.05%
same,inhibition,[3],2.3%
CC1(C)N=C(N)N=C(N)N1c1cc(Cl)c(Cl)c(Cl)c1,inhibition,[1],1.4%
same,inhibition,[2],0.23%
same,inhibition,[3],2.36%
CNC(=O)c1cc(S(=O)(=O)N2CCN(c3ccccn3)CC2)c(C)s1,inhibition,[1],-1.34%
same,inhibition,[2],-1.2%
same,inhibition,[3],1.44%
O=C(Nc1ccc(-c2nc3ccccc3[nH]2)cc1)C1CCN(Cc2ccccc2)CC1,inhibition,[1],16.2%
same,inhibition,[2],23.4%
same,inhibition,[3],12.6%
O=[N+]([O-])c1cccc(-c2nc(-c3ccc(Br)cc3)[nH]c2-c2ccc(Br)cc2)c1,inhibition,[1],2.77%
same,inhibition,[2],4.88%
same,inhibition,[3],1.57%
Cc1ccccc1C1CCN(C2CCC(NC(=O)C3=Cc4cc(Cl)ccc4OC3)CC2)CC1 (stereo unspecified),inhibition,[1],-3.31%
same,inhibition,[2],2.37%
same,inhibition,[3],1.59%
COc1cccc(CCNc2nc(NCc3ccccc3)c3cc(OC)c(OC)cc3n2)c1,inhibition,[1],7.51%
same,inhibition,[2],5.93%
same,inhibition,[3],1.86%
Cn1c(NC(=O)C2CCC(CNC(=O)c3ccc(O)c(-c4ccc(Cl)c(Cl)c4)c3)CC2)nc2ccccc21 (stereo unspecified),inhibition,[1],0.88%
same,inhibition,[2],0.39%
same,inhibition,[3],0.36%
CNC(=N)c1ccc(NC(=O)Nc2ccc(C(=N)NC)cc2)cc1,inhibition,[1],4.64%
same,inhibition,[2],1.88%
same,inhibition,[3],3.62%
NS(=O)(=O)c1cccc(Nc2nccc(-c3cnn4ncccc34)n2)c1,inhibition,[1],50.6%
same,inhibition,[2],76.5%
same,inhibition,[3],64.8%
Nc1cccc(CNCc2cccc(-c3cccc(-c4nc5ccccc5[nH]4)c3)c2)c1,inhibition,[1],-1.07%
same,inhibition,[2],1.34%
same,inhibition,[3],-0.53%
COc1ccccc1NC(=O)OC(COc1ccc(N)cc1)CN1CC=C(c2ccccc2)CC1 (stereo unspecified),inhibition,[1],0.46%
same,inhibition,[2],0.25%
same,inhibition,[3],0.98%
CS(=O)(=O)c1ccc(CNCc2cccc(-c3cccc(-c4nc5cc(F)ccc5[nH]4)c3)c2)cc1,inhibition,[1],2.4%
same,inhibition,[2],0.6%
same,inhibition,[3],-2.93%
CCCCN(C)CC#Cc1ccc2[nH]c(C)c(Cl)c(=O)c2c1,inhibition,[1],3.48%
same,inhibition,[2],3.22%
same,inhibition,[3],2.37%
COc1cccc(-c2cc(C(F)(F)F)n3ncc(C(=O)Nc4cc(C)ccc4O)c3n2)c1,inhibition,[1],2.75%
same,inhibition,[2],3.89%
same,inhibition,[3],3.36%
Cc1cc(C)cc(NC(=S)NCCCCN2CCN(c3cccc(Cl)c3)CC2)c1,inhibition,[1],-0.5%
same,inhibition,[2],-1.31%
same,inhibition,[3],-4.65%
CS(=O)(=O)NCCCNCc1ccc(-c2cccc(-c3nc4cc(C(F)(F)F)ccc4[nH]3)c2)cc1,inhibition,[1],5.19%
same,inhibition,[2],3.56%
same,inhibition,[3],5.43%
COc1ccc(C(=O)Nc2ccc3nc(N4CCCCC4)cc(C)c3c2)cc1OC,inhibition,[1],1.54%
same,inhibition,[2],-0.36%
same,inhibition,[3],0.56%
COc1ccc(Cl)cc1C(=O)Nc1ccc(-c2nc3ccccc3[nH]2)cc1,inhibition,[1],4.93%
same,inhibition,[2],3.29%
same,inhibition,[3],1.35%
Cc1ccc(NC(=O)Nc2ccc(Cl)cc2)cc1-c1ccc(C(=O)Nc2ccncc2)cc1,inhibition,[1],2.15%
same,inhibition,[2],1.58%
same,inhibition,[3],0.65%
O=C(/C=C/c1ccc(Cl)c(Cl)c1)NC1CCC(CN2CCC(Cc3c[nH]c4ccccc34)CC2)CC1 (stereo unspecified),inhibition,[1],2.9%
same,inhibition,[2],3.43%
same,inhibition,[3],3.79%
CC(C)(CNC(=O)[C@@H]1CCCN(CCOc2ccc(F)c(F)c2)C1)c1nc(-c2ccc(Cl)c(O)c2)c(-c2ccncc2)[nH]1,inhibition,[1],0.3%
same,inhibition,[2],-0.12%
same,inhibition,[3],1.28%
CCCN1CCN(Cc2ccc(-c3ccc(-c4nc5ccccc5[nH]4)s3)cc2)CC1,inhibition,[1],-0.29%
same,inhibition,[2],2.1%
same,inhibition,[3],1.19%
CCN(CC)C(=S)N/N=C1/C(=O)Nc2c(C)cccc21,inhibition,[1],6.57%
same,inhibition,[2],4.85%
same,inhibition,[3],1.52%
CCNc1cc(C(=O)N[C@@H](Cc2ccccc2)[C@H](O)CNC23CC4CC(CC(C4)C2)C3)cc(N2CCCCS2(=O)=O)c1,inhibition,[1],3.41%
same,inhibition,[2],3.36%
same,inhibition,[3],-0.1%
C=C(NC(=O)c1cc(C)cc(C)c1)C(=O)OC,inhibition,[1],0.48%
same,inhibition,[2],-0.44%
same,inhibition,[3],0.67%
C[C@H](NC(=O)c1c(CN2CCN(C(=O)C(C)(C)C)CC2)c(-c2cccs2)nc2ccccc12)C1CCCCC1,inhibition,[1],6.07%
same,inhibition,[2],5.13%
same,inhibition,[3],2.24%
Fc1ccccc1-c1cc(Nc2ccncc2)nc(-c2cccnc2)n1,inhibition,[1],0.54%
same,inhibition,[2],1.28%
same,inhibition,[3],-6.71%
CCN(CC)CCN1C(=O)c2oc3ccc(Cl)cc3c(=O)c2C1c1ccc(SC)cc1 (stereo unspecified),inhibition,[1],-3.16%
same,inhibition,[2],-2.27%
same,inhibition,[3],8.97%
Cc1cccc2nc(-c3ccc(-c4ccc(CNCc5ccc(S(C)(=O)=O)cc5)cc4)cc3)[nH]c12,inhibition,[1],12%
same,inhibition,[2],10.9%
same,inhibition,[3],7.88%
Cc1cccc2nc(-c3ccc(-c4cccc(CNCc5ccc(CN)cc5)c4)s3)[nH]c12,inhibition,[1],3.9%
same,inhibition,[2],3.91%
same,inhibition,[3],4.55%
Cc1cc(N(C)C)nc(Nc2ccc(NC(=O)c3ccc(Br)o3)cc2)n1,inhibition,[1],7.73%
same,inhibition,[2],9.85%
same,inhibition,[3],3.96%
CN(C)C(=O)CC(=O)NCc1cccc(Cl)c1,inhibition,[1],6.99%
same,inhibition,[2],6.27%
same,inhibition,[3],7.23%
Fc1ccc2[nH]c(-c3ccc(-c4cccc(CN5CCC(CCN6CCCCC6)CC5)c4)cc3)nc2c1,inhibition,[1],2.93%
same,inhibition,[2],1.77%
same,inhibition,[3],0.37%
O=C(NCC(CCCN1CCC(c2c[nH]c3ccccc23)CC1)c1ccccc1)Nc1ccc(Cl)c(Cl)c1 (stereo unspecified),inhibition,[1],4.09%
same,inhibition,[2],2.82%
same,inhibition,[3],2.69%
Cc1ccccc1Cc1cccc(/N=C(\N)Nc2ccc(Cl)cc2)n1,inhibition,[1],5.38%
same,inhibition,[2],5.38%
same,inhibition,[3],2.51%
FC(F)(F)COc1ccc(CNCCCCCCNCc2ccc(OCC(F)(F)F)c3ccccc23)c2ccccc12,inhibition,[1],113%
same,inhibition,[2],107%
same,inhibition,[3],108%
Cc1ccc(F)cc1S(=O)(=O)Nc1cccc(CCN2CCC(N3CCCCC3)CC2)c1,inhibition,[1],3.52%
same,inhibition,[2],6.1%
same,inhibition,[3],0.55%
COc1cc(NC2=NS(=O)(=O)c3cc(Cl)ccc3N2C)cc(OC)c1OC,inhibition,[1],6.86%
same,inhibition,[2],6.41%
same,inhibition,[3],7.53%
Nc1ccc(-c2ccc(NC(=O)Nc3cc(C(F)(F)F)ccc3F)cc2)cn1,inhibition,[1],7.37%
same,inhibition,[2],4.54%
same,inhibition,[3],2.2%
OC(CNCc1ccco1)Cn1c2ccc(Br)cc2c2cc(Br)ccc21 (stereo unspecified),inhibition,[1],5.15%
same,inhibition,[2],3.41%
same,inhibition,[3],2.56%
CN(CC(=O)Nc1ccc(F)cc1)C(=O)c1ccc(-c2ccc(F)cc2)o1,inhibition,[1],5.1%
same,inhibition,[2],7.16%
same,inhibition,[3],5.24%
Nc1c2ccccc2nc2ccc(-c3ccccc3)cc12,inhibition,[1],18.4%
same,inhibition,[2],14.6%
same,inhibition,[3],13.1%
CC(=O)Nc1ccc2[nH]cc(C3CCN(CC4CCC(NC(=O)/C=C/c5ccc(Cl)c(Cl)c5)CC4)CC3)c2n1 (stereo unspecified),inhibition,[1],-0.73%
same,inhibition,[2],0.9%
same,inhibition,[3],-2.32%
COc1cc2c(=O)c(Cc3ccc(Cl)cc3)c(C)[nH]c2cc1F,inhibition,[1],2.09%
same,inhibition,[2],3.31%
same,inhibition,[3],0.73%
CN1CCC(NCc2cccc(-c3ccc(S(=O)(=O)NCc4ccccc4)cc3)c2)CC1,inhibition,[1],8.1%
same,inhibition,[2],7.9%
same,inhibition,[3],10.3%
O=C(Nc1ccccc1Br)N[C@@H]1CCN(c2ccnc3ccccc23)C1,inhibition,[1],4.02%
same,inhibition,[2],5.95%
same,inhibition,[3],3.01%
O=C(/C=C/c1ccc(Cl)c(Cl)c1)NCCCCCN1CCC(NC(=O)Nc2ccccc2F)CC1,inhibition,[1],0.1%
same,inhibition,[2],4.13%
same,inhibition,[3],-0.91%
CCc1cn(C)c2c(N3CCCC3=O)cc(C(=O)N[C@@H](Cc3ccccc3)[C@H](O)CNC(C)(C)c3cccc(OC)c3)cc12,inhibition,[1],4.6%
same,inhibition,[2],2.52%
same,inhibition,[3],7.65%
CCNCc1cccc(-c2ccc3ccnc(N)c3c2)c1,inhibition,[1],4.49%
same,inhibition,[2],3.12%
same,inhibition,[3],4.03%
COc1ccc2nccc([C@@H](O)CN3CCC(NC(=O)C(=O)c4c[nH]c5c(C)cccc45)CC3)c2c1,inhibition,[1],0.46%
same,inhibition,[2],0.43%
same,inhibition,[3],0.45%
Cc1cccc2nc(-c3ccc(-c4cccc(CNCCCN5CCCC5=O)c4)cc3)[nH]c12,inhibition,[1],7.98%
same,inhibition,[2],9.6%
same,inhibition,[3],8.02%
CN(C)Cc1ccc(CN2CCN(CCOc3ccc(-c4ccc(Cl)cc4)cc3)CC2)o1,inhibition,[1],22.7%
same,inhibition,[2],13.8%
same,inhibition,[3],19.2%
CN(Cc1cnc2nc(N)nc(N)c2n1)c1ccc(C(=O)N[C@H](CCC(=O)OC(C)(C)C)C(=O)N[C@@H](CCC(=O)OC(C)(C)C)C(=O)OC(C)(C)C)cc1,inhibition,[1],2.25%
same,inhibition,[2],1.59%
same,inhibition,[3],3.05%
